PubChem BioAssay (NCI)
This is part of a sample that, as a whole, favours compounds with a hit. Of some 83,000 tested, about 20% had one in any assay.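 Treatment: one concentration, 48 hours, 96-well format. Scoring: percent growth, with anything below 10 considered active.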 Values without a mark were called inactive. Active and inactive are the calls of the source.

Key:
Test in all cases: NCI-60 one-dose screen, 48 h (100 = growth as untreated, 0 = no growth, -100 = all killed)
SK-MEL-2 melanoma = conditions: 10 µM unless noted
EKVX NSCLC = conditions: 10 µM unless noted
SN12C renal = conditions: 10 µM unless noted
UO-31 renal = conditions: 10 µM unless noted
TK-10 renal = conditions: 10 µM unless noted
ACHN renal = conditions: 10 µM unless noted
CAKI-1 renal = conditions: 10 µM
A498 renal = conditions: 10 µM unless noted
CCRF-CEM leukemia = conditions: 10 µM unless noted
MOLT-4 leukemia = conditions: 10 µM unless noted
SR leukemia = conditions: 10 µM unless noted
RPMI-8226 leukemia = conditions: 10 µM unless noted
OVCAR-8 ovarian = conditions: 10 µM unless noted
OVCAR-5 ovarian = conditions: 10 µM unless noted
OVCAR-4 ovarian = conditions: 10 µM unless noted
SK-OV-3 ovarian = conditions: 10 µM unless noted
IGROV1 ovarian = conditions: 10 µM unless noted
HS 578T breast = conditions: 10 µM unless noted
NCI/ADR-RES ovarian = conditions: 10 µM unless noted
OVCAR-3 ovarian = conditions: 10 µM unless noted

Row | SMILES | growth (SK-MEL-2 melanoma) | growth (EKVX NSCLC) | growth (SN12C renal) | growth (UO-31 renal) | growth (TK-10 renal) | growth (ACHN renal) | growth (CAKI-1 renal) | growth (A498 renal) | growth (CCRF-CEM leukemia) | growth (MOLT-4 leukemia) | growth (SR leukemia) | growth (RPMI-8226 leukemia) | growth (OVCAR-8 ovarian) | growth (OVCAR-5 ovarian) | growth (OVCAR-4 ovarian) | growth (SK-OV-3 ovarian) | growth (IGROV1 ovarian) | growth (HS 578T breast) | growth (NCI/ADR-RES ovarian) | growth (OVCAR-3 ovarian)
1 | Cc1cc(C(=O)Nc2ccc(SC#N)cc2)c(C)o1 | 110% | 90.4% | 70.6% | 49.3% | 101% | 100% | 81.7% | 94.4% | 28.8% | 29.7% | 5.44% (active) | 83.1% | 98.3% | 115% | 104% | 111% | 88.9% | 112% | 100% | –
2 | COCCC[C@H]1O[C@@](O)([C@H](C)[C@@H]2CC(OC)C(O)/C=C(C)/C=C(C)/C=C(\C)C(OC3O[C@@H](C)[C@H](O)C(O)[C@@H]3O)C(C)/C=C(C)/C=C(OC)/C=C(\C)C(=O)O2)C(OC)C(O)[C@]1(C)O[C@H]1C[C@@H](O)[C@H](O[C@H]2C[C@](C)(O)[C@H](O)C(C)O2)C(C)O1 (stereo partly drawn) | 50.6% | 21.6% | 68.3% | 25.7% | 49.9% | 67.7% | 73.8% | 56% | 53.9% | 47.8% | 113% | 27.5% | 41.9% | 78.9% | 19.7% | 61% | 88.1% | – | 67.3% | 74.9%
3 | O=C(COc1ccc(/C=C2\SC(=O)NC2=O)cc1)Nc1ccc(C(=O)/C=C/c2cc3ccccc3nc2Cl)cc1 | 91% | 73.1% | 87.5% | 57.6% | 89.8% | 85.1% | 59.2% | 80.7% | 35.4% | 42.8% | 31.3% | -25.8% (active) | 76.4% | 110% | 42.2% | 108% | 71.4% | 78.8% | 92.6% | 85.5%
4 | COc1cc2cc(Oc3ccc(NC(=O)c4cccc(C(F)(F)F)c4)cc3)c(C)nc2cc1OCCN(C)C | 108% | 83% | 84.1% | 84% | 98% | 86.6% | 75.2% | 100% | 41% | 67.1% | 28.6% | 73.1% | 89.8% | 103% | 80.5% | 108% | 93.2% | 74.8% | 80.7% | 102%
5 | O=C(CSc1nnc(-c2ccc(Cl)cc2)n1-c1ccccc1)Nc1ccc(F)cc1 | 111% | 90.6% | 62.6% | 97.5% | 88.7% | 24.7% | 70.9% | 69.8% | 91.8% | 103% | 76.4% | 89.5% | 74% | 97.4% | 98.3% | 83.8% | 95.1% | 61.4% | 77.9% | 87.7%
6 | COc1ccc(-c2nc(SCCC(C)C)nc(N/N=C\c3ccc(O)cc3)c2C#N)cc1 | 104% | 93.1% | 67.6% | 76.8% | 157% | 60.9% | 78% | 92.5% | 54.7% | 64.5% | 25.5% | 42.7% | 47.6% | 101% | 74.9% | 109% | 68.5% | 67% | 55.1% | –
7 | CN1C(=O)N(C)C2C1NN=c1s/c(=C\c3ccccn3)c(=O)n12 (stereo not drawn) | 103% | 99.4% | 98.8% | 91.3% | 104% | 104% | 100% | 105% | 101% | 107% | 114% | 101% | 101% | 109% | 105% | 110% | 102% | 104% | 96.7% | 115%
8 | O=C(/C=C/c1cn(-c2ccccc2)nc1-c1ccc(Cl)cc1)c1cc2ccccc2oc1=O | 88% | 79.8% | 31% | 39.8% | 113% | 59.9% | 29.2% | 111% | 50.7% | 55.3% | 45.2% | 70.8% | 52.8% | 98% | 57.2% | 92.7% | 35.4% | – | 71.9% | 82.8%
9 | Cc1cc(O)c2c(c1)C(=O)C(c1c(C)cc3c(c1O)C(=O)C=CC3=O)=CC2=O | 123% | 100% | 74.7% | -14.9% (active) | 14.2% | -8.41% (active) | 13.8% | 122% | 19.3% | 41.4% | 11.1% | 15.2% | 82.5% | 117% | 86.3% | 89.2% | 108% | 102% | 100% | –
10 | CCOC(=O)c1c(NC(=O)c2cccc(C(F)(F)F)c2)sc2c(CN3CCN(C)CC3)c(O)ccc12 | 94.7% | 70.4% | -83.7% (active) | -95% (active) | -52.7% (active) | -98.8% (active) | -73.9% (active) | 77.5% | -23.8% (active) | -27.8% (active) | 23.5% | -28.8% (active) | -35.2% (active) | -77.9% (active) | 26.8% | 97.3% | -86.1% (active) | 76.3% | -38.2% (active) | 65.6%
11 | O=C(CCCCCCN1CC(=O)N2[C@@H](c3cccc(Br)c3)c3[nH]c4ccccc4c3C[C@H]2C1=O)NO | 33.5% | 54.8% | 44.7% | 46.2% | 28.1% | 73.4% | 23.1% | 49.4% | 14.9% | 12.4% | 37.4% | 13.4% | 24.9% | 29% | 48.9% | 13.9% | 2.39% (active) | 61.4% | 91.9% | 6.19% (active)
12 | Oc1ccc(CSc2nnc(-c3ccc(Oc4ccccc4)cc3)n2-c2ccccc2)c2cccnc12 | 37.6% | 14.8% | 19.1% | -5.33% (active) | 23.6% | 6.83% (active) | 13.1% | 35.2% | 10.3% | 18.7% | 45.8% | 7.82% (active) | 16.5% | 42.7% | 17.9% | 14.1% | 11.7% | 18.7% | 6.26% (active) | 19.3%
13 | O=C(NCCNc1cc(-c2cn(-c3ccccc3)nc2-c2cccc(O)c2)ccn1)Nc1ccc(Cl)c(C(F)(F)F)c1 | 104% | 56.7% | 65.6% | 42.1% | 98.1% | 44.2% | 46% | 72.5% | 54.1% | 47.1% | 65.5% | 17.5% | 74.1% | 59.9% | 73.5% | 94.6% | 69% | 41.6% | 49.8% | –
14 | O=C1c2c(c3c4cccnc4[nH]c3c3ccc4ccccc4c23)C(=O)N1CCN1CCOCC1 | 98.4% | 86.7% | 68.4% | 54.5% | 112% | 41.3% | 46.2% | 69% | 23.9% | 7.9% (active) | 21.8% | 42.5% | 47.2% | 98.3% | 84.4% | 86.9% | 57.7% | 82.1% | 47% | –
15 | Oc1ccc(-c2nnc(SCc3ccc(O)c4ncccc34)n2-c2ccccc2)cc1 | 38.1% | 7.56% (active) | 18.7% | -8.86% (active) | 34.3% | 8.27% (active) | 16.1% | 16% | 6.99% (active) | 12.5% | 37.3% | 15.5% | 10.1% | 34.6% | 10.2% | 18.7% | 8.1% (active) | 39.8% | 8.08% (active) | 3.67% (active)
